# Assay results taken from PubChem BioAssay (NCATS).
# “And” between values parts separate entries of the source, which are not always exact repeats. Equal entries are not always repeated. Inconclusive results are not listed. The source made the active and inactive calls. Unless noted, the call rests on the fitted dose curve; in most records, active means well fitted curve in the direction sought with a large enough effect; inconclusive means small, poorly fitted or top-dose-only effect, or another doubt; inactive means no such curve, though single readings can be large; an effect the other way counts as inactive or inconclusive.
# Legend:
# [1] = qHTS Assay for Lipid Storage Modulators (AID 1519; calls by dose curve; on activity change, negative = inhibition: on the % scale 0 is the no-effect control and ±100 the full control effect); conditions: Drosophila S3 cells, BODIPY lipid droplet/cell ratio, laser cytometry, cells loaded with oleic acid
# How it was run: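 Cells seeded at 5,000 per well were treated with compounds over a concentration series and loaded with oleic acid (400 uM, as added). Lipid droplet fluorescence (488 nm excitation, 500-530 nm channel) was read by laser-scanning cytometry and normalized to 20 uM Triacsin C.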
# [2] = target: DNA repair nuclease/redox regulator APEX1 (Homo sapiens) (UniProt P27695); assay: qHTS Validation Assay for Inhibitors of the Human Apurinic/apyrimidinic Endonuclease 1 (APE1) (AID 1705;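 further: TAMRA fluorescence gain over two minutes as APE1 cuts a quenched THF abasic duplex; on the % scale 0 is the no-effect control and ±100 the full control effect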); conditions: purified APE1 endonuclease activity, fluorescence, titration; series mostly up to 57.1 µM
# How it was run: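 Read-out: TAMRA fluorescence (525 nm ex, 598 nm em) from cleavage of a quenched THF abasic-site duplex, 50 nM final; activity taken as intensity change between third and first of three reads 60 s apart.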
# [3] = Counterscreen for APE1 Inhibitors: Fluorescent Dye Displacement Validation Assay (AID 1707); conditions: fluorescent dye displacement from DNA; series mostly up to 57.1 µM;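 further: plate controls were ThO with dsDNA and no compound for no effect and ThO without dsDNA for full effect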
# How it was run: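 Signal: ThO fluorescence (ex 480 nm/em 540 nm) on binding 50 nM dsDNA; displacement by test compound reduces it. Conditions: 250 nM dye, 50 mM Tris-HCl pH7.5, 2 mM MgCl2, 50mM NaCl, 0.01% Tween-20.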
# [4] = target: alpha-glucosidase (Oryza sativa, rice) (UniProt Q653V4); assay: Counterscreen for Glucocerebrosidase Inhibitors: qHTS Assay for Rice alpha-Glucosidase at pH 5.0 (AID 997); conditions: rice alpha-glucosidase enzyme activity; series mostly up to 76.9 µM;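 further: 0% = full activity with enzyme and -100% = basal without enzyme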
# How it was run: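 Endpoint fluorogenic assay at pH 5.0: compounds (0.7 nM to 77 uM) titrated against 4 nM rice enzyme and 400 uM 4-MU-alpha-glucoside for 20 min at room temperature; NaOH/glycine stop, read ex 365/em 440 nm, Hill-fitted AC50.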
# [5] = Cell Viability - LYMP1-002 - Assay at 24 hr (AID 993); conditions: LYMP1-002 lymphoblastoid cells viability; series mostly up to 92.2 µM; further: potency means the concentration at half of the fitted maximal effect
# How it was run: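 Acute toxicity is measured as concentration-dependent loss of cellular ATP in a human lymphoblastoid line (Coriell LYMP1-002) after 24 h treatment in complete medium. ATP is quantified by luciferase luminescence and AC50 derived by Hill modelling.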
# [6] = Cell Viability - LYMP2-020 (AID 986); conditions: series mostly up to 92.2 µM;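 further: cells exposed to compound for 24 h at 37 °C; nearly all actives have a fitted effect of over 55% in size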; further: potency means the concentration at half of the fitted maximal effect
# How it was run: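 Seed 2500 cells per well and incubate 5 hr at 37 C. Add compounds at a concentration series and incubate 24 hr at 37 C. Add CellTiter-Glo, wait 30 min at RT, read luminescence, and fit a Hill curve for AC50.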
# [7] = Cell Viability - LYMP2-022 (AID 987); conditions: LYMP2-022 lymphoblastoid cell viability; series mostly up to 92.2 µM; further: nearly all actives have a fitted effect of over 55% in size; further: potency means the concentration at half of the fitted maximal effect
# How it was run: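 Cells were seeded at 2500 per well, rested 5 hr at 37 C, and treated with titrated compounds for 24 hr at 37 C. Cellular ATP was then quantified by luciferase luminescence, and AC50 values were derived from Hill-modelled concentration-response curves.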
# [8] = Cell Viability - LYMP2-024 (AID 988); conditions: LYMP2-024 lymphoblastoid cell viability; series mostly up to 92.2 µM;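 further: plate controls were DMSO only for no effect and 92 µM tetraoctylammonium bromide for full effect; nearly all actives have a fitted effect of over 60% in size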
# How it was run: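 qHTS cytotoxicity, human lymphoblastoid line, complete medium; 24 h cpd treatment, 37 C; CellTiter-Glo ATP luminescence readout; tetraoctylammonium bromide positive control; AC50 via Hill fit.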
# [9] = Cell Viability - LYMP1-002 - Assay at 40 hr (AID 994); conditions: LYMP1-002 lymphoblastoid cell viability; series mostly up to 92.2 µM; further: nearly all actives have a fitted effect of over 60% in size; further: potency means the concentration at half of the fitted maximal effect
# How it was run: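 Cells are plated at 2500 per well and rested 5 hr at 37 C. Compounds are added and incubated 40 hr at 37 C. CellTiter-Glo reagent is added for 30 min at room temperature before luminescence is read.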
# [10] = measured here: cell count channel max response
# [11] = measured here: lipid channel max response
# Sequence of DNA repair nuclease/redox regulator APEX1 (Homo sapiens) (P27695 whole entry, looked up): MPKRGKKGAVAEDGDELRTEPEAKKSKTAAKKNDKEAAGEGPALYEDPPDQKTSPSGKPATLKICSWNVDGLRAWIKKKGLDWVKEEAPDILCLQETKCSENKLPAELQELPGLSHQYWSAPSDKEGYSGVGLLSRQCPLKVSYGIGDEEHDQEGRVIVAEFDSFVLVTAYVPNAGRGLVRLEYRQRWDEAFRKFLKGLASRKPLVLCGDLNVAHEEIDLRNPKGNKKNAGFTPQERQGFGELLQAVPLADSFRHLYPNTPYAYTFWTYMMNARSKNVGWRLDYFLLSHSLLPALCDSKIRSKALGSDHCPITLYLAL
smiles,measurement,setting,value
CSc1ccc2c(c1)N(CCC1CCCCN1C)c1ccccc1S2 (stereo not drawn),"activity change, negative = inhibition",[1]; at 57.5 µM (top of the series),-0.301% (inactive)
same,max response,[1]; [10],-6.02%
same,max response,[1]; [11],-4.98%
same,Potency,[2],inactive
same,Potency,[3],inactive
Cn1cc[nH]c1=S,"activity change, negative = inhibition",[1]; at 25.7 µM (top of the series),-0.635% (inactive)
same,"activity change, negative = inhibition",[1]; at 57.5 µM (top of the series),4.03% (inactive)
same,max response,[1]; [10],-10.4% and 8.98%
same,max response,[1]; [11],-9.93% and 13%
O=C(CCCN1CCN(c2ccccn2)CC1)c1ccc(F)cc1,"activity change, negative = inhibition",[1]; at 25.7 µM (top of the series),0.351% (inactive)
same,"activity change, negative = inhibition",[1]; at 57.5 µM (top of the series),15.3% (inactive)
same,max response,[1]; [10],-7.79% and 5.38%
same,max response,[1]; [11],-10.2% and 27.2%
CCCCN(CCCC)CCCOC(=O)c1ccc(N)cc1,"activity change, negative = inhibition",[1]; at 25.7 µM (top of the series),-3.3% (inactive)
same,"activity change, negative = inhibition",[1]; at 57.5 µM (top of the series),6.89% (inactive)
same,max response,[1]; [10],-6.51% and -0.907%
same,max response,[1]; [11],-7.52% and 11.8%
CN(C)CCCN1c2ccccc2Sc2ccc(Cl)cc21,outcome,[4],inactive
same,"activity change, negative = inhibition",[1]; at 25.7 µM (top of the series),-3.35% (inactive)
same,"activity change, negative = inhibition",[1]; at 57.5 µM (top of the series),10.9% (inactive)
same,max response,[1]; [10],-15.1% and 7.95%
same,max response,[1]; [11],-17.6% and 24.6%
same,Potency,[2],inactive
same,Potency,[3],inactive
Nc1ccc(S(=O)(=O)Nc2ccc(Cl)nn2)cc1,"activity change, negative = inhibition",[1]; at 25.7 µM (top of the series),0.129% (inactive)
same,"activity change, negative = inhibition",[1]; at 57.5 µM (top of the series),9.01% (inactive)
same,max response,[1]; [10],5.02% and 19.5%
same,max response,[1]; [11],5.1% and 34.7%
CN(C)CCC=C1c2ccccc2CCc2ccccc21,Potency,[5],inactive
same,outcome,[4],inactive
same,"activity change, negative = inhibition",[1]; at 25.7 µM (top of the series),-5.26% (inactive)
same,"activity change, negative = inhibition",[1]; at 57.5 µM (top of the series),-0.124% (inactive) and 0.255% (inactive)
same,max response,[1]; [10],-13.5% and 9.92% and -13.3%
same,max response,[1]; [11],-18.6% and 12.5% and -14.8%
same,Potency,[2],inactive
same,Potency,[3],inactive
CCn1cc(C(=O)O)c(=O)c2cnc(N3CCNCC3)nc21,"activity change, negative = inhibition",[1]; at 25.7 µM (top of the series),-2.05% (inactive)
same,"activity change, negative = inhibition",[1]; at 57.5 µM (top of the series),0.203% (inactive)
same,max response,[1]; [10],0.27% and 20.9%
same,max response,[1]; [11],-1.56% and 23.6%
CN(C)CCOC(C)(c1ccccc1)c1ccccn1 (stereo not drawn),"activity change, negative = inhibition",[1]; at 57.5 µM (top of the series),3.29% (inactive)
same,max response,[1]; [10],-15.9%
same,max response,[1]; [11],-9.47%
same,Potency,[2],inactive
same,Potency,[3],inactive
COc1ccc2c(c1)C(=O)N(CCc1ccc(S(=O)(=O)NC(=O)NC3CCCCC3)cc1)C(=O)C2(C)C,"activity change, negative = inhibition",[1]; at 25.7 µM (top of the series),-1.13% (inactive)
same,max response,[1]; [10],-22.2%
same,max response,[1]; [11],-23.3%
NCC(=O)CCC(=O)O,"activity change, negative = inhibition",[1]; at 57.5 µM (top of the series),1.06% (inactive)
same,max response,[1]; [10],6.63%
same,max response,[1]; [11],10.2%
C[C@H](N)[C@H](O)c1cccc(O)c1,"activity change, negative = inhibition",[1]; at 25.7 µM (top of the series),-0.37% (inactive)
same,max response,[1]; [10],15.1%
same,max response,[1]; [11],15%
CCN(CC)C(C)CN1c2ccccc2Sc2ccccc21 (stereo not drawn),"activity change, negative = inhibition",[1]; at 57.5 µM (top of the series),2.47% (inactive)
same,max response,[1]; [10],-20.9%
same,max response,[1]; [11],-15.4%
Cc1ccc(C(C)C)cc2c(C)ccc1-2,"activity change, negative = inhibition",[1]; at 57.5 µM (top of the series),7.53% (inactive)
same,max response,[1]; [10],18.3%
same,max response,[1]; [11],26.1%
CC(C)NC[C@H](O)c1ccc(O)c(O)c1,outcome,[4],inactive
same,"activity change, negative = inhibition",[1]; at 25.7 µM (top of the series),-3.67% (inactive)
same,"activity change, negative = inhibition",[1]; at 57.5 µM (top of the series),0.654% (inactive) and 2.27% (inactive)
same,max response,[1]; [10],-12.5% and 0.715% and 18.4%
same,max response,[1]; [11],-17.7% and 2.86% and 19.2%
same,Potency,[2],inactive
same,Potency,[3],inactive
CN1CCOC(c2ccccc2)c2ccccc2C1 (stereo not drawn),"activity change, negative = inhibition",[1]; at 57.5 µM (top of the series),6.92% (inactive)
same,max response,[1]; [10],13.7%
same,max response,[1]; [11],26.3%
O=c1cc[nH]c(=S)[nH]1,"activity change, negative = inhibition",[1]; at 57.5 µM (top of the series),7.12% (inactive)
same,max response,[1]; [10],11.5%
same,max response,[1]; [11],29.2%
CNCCCC1c2ccccc2C=Cc2ccccc21,outcome,[4],inactive
same,"activity change, negative = inhibition",[1]; at 25.7 µM (top of the series),-5.19% (inactive)
same,"activity change, negative = inhibition",[1]; at 57.5 µM (top of the series),0.497% (inactive)
same,max response,[1]; [10],-11.5% and -13.6%
same,max response,[1]; [11],-15.9%
same,Potency,[2],inactive
same,Potency,[3],inactive
Nc1ccc(S(=O)(=O)NC(=O)c2ccccc2)cc1,"activity change, negative = inhibition",[1]; at 25.7 µM (top of the series),2.01% (inactive)
same,"activity change, negative = inhibition",[1]; at 57.5 µM (top of the series),8.83% (inactive)
same,max response,[1]; [10],-14.6% and 20.6%
same,max response,[1]; [11],-13.2% and 26.2%
CC(COc1ccccc1)NC(C)C(O)c1ccc(O)cc1 (stereo not drawn),"activity change, negative = inhibition",[1]; at 57.5 µM (top of the series),4.19% (inactive)
same,max response,[1]; [10],1.34%
same,max response,[1]; [11],8.74%
CCCCN1CCCC[C@H]1C(=O)Nc1c(C)cccc1C,"activity change, negative = inhibition",[1]; at 25.7 µM (top of the series),-1.47% (inactive)
same,max response,[1]; [10],8.59%
same,max response,[1]; [11],9.64%
C[C@H]1O[C@@H](n2cc(F)c(=O)[nH]c2=O)[C@H](O)[C@@H]1O,"activity change, negative = inhibition",[1]; at 57.5 µM (top of the series),-0.32% (inactive)
same,max response,[1]; [10],40.7%
same,max response,[1]; [11],39.7%
same,Potency,[2],inactive
same,Potency,[3],inactive
O=C1c2c(O)cccc2Cc2cccc(O)c21,Potency,[6],inactive
same,Potency,[7],inactive
same,outcome,[8],inactive
same,Potency,[5],inactive
same,Potency,[9],inactive
same,"activity change, negative = inhibition",[1]; at 57.5 µM (top of the series),2.53% (inactive)
same,max response,[1]; [10],14.4%
same,max response,[1]; [11],20.2%
COc1ccccc1O,Potency,[6],inactive
same,Potency,[7],inactive
same,outcome,[8],inactive
same,Potency,[5],inactive
same,Potency,[9],inactive
Cc1c(O)cccc1C(=O)N[C@@H](CSc1ccccc1)[C@H](O)CN1C[C@H]2CCCC[C@H]2C[C@H]1C(=O)NC(C)(C)C,Potency,[6],50.1 µM (active)
same,Potency,[7],39.8 µM (active)
same,Potency,[5],39.8 µM (active)
same,Potency,[9],31.6 µM (active)
NCCNCCNCCN,Potency,[6],inactive
same,Potency,[7],inactive
same,outcome,[8],inactive
same,Potency,[5],inactive
same,Potency,[9],inactive
C[C@](N)(Cc1ccc(O)cc1)C(=O)O,"activity change, negative = inhibition",[1]; at 57.5 µM (top of the series),2.05% (inactive)
same,max response,[1]; [10],7.9%
same,max response,[1]; [11],13.3%
same,Potency,[2],inactive
same,Potency,[3],inactive
CC(=O)OCC(=O)[C@@]1(O)CC[C@H]2[C@@H]3CCC4=CC(=O)CC[C@]4(C)[C@H]3C(=O)C[C@@]21C,outcome,[4],inactive
same,Potency,[2],inactive
same,Potency,[3],inactive
CC(C)C(=O)c1c(C(C)C)nn2ccccc12,outcome,[4],inactive
same,Potency,[2],inactive
same,Potency,[3],inactive
